Experimental data from PubChem BioAssay (Tox21).
Records with an inconclusive call do not appear. The source made the active and inactive calls. Unless noted, calls follow the shape of the dose curve; as a rule, active = well fitted curve in the direction sought with a large enough effect in the repeat runs; inconclusive = weak or mixed curves; inactive = no such curve, though single readings can be large; an effect the other way counts as inactive or inconclusive.

How the values were obtained:
[1] = qHTS assay to identify small molecule agonists of the peroxisome proliferator-activated receptor delta (PPARd) signaling pathway - cell viability counter screen (AID 743211); also: nearly all actives have a fitted effect of over 55% in size
Summary of the method: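 PPARd-bla HEK293H cells (UAS-beta-lactamase reporter) were treated with compounds for 17 h at 37 C. Viability was then read in the same wells by CellTiter-Glo luminescence after 30 min at room temperature.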

[2] = target: Peroxisome proliferator-activated receptor delta (Homo sapiens) (UniProt Q03181); experiment: qHTS assay to identify small molecule agonists of the peroxisome proliferator-activated receptor delta (PPARd) signaling pathway (AID 743212; calls by dose curve)
Summary of the method: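 HEK293H PPARd-bla cells; 5 h preincubation 37 C/5% CO2; compound (DMSO) 37 C; LiveBLAzer B/G FRET substrate 2 h RT; fluorescence intensity.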

[3] = qHTS assay to identify small molecule antagonists of the peroxisome proliferator-activated receptor delta (PPARd) signaling pathway - cell viability counter screen (AID 743213); also: nearly all actives have a fitted effect of over 50% in size
Summary of the method: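 Luminescence from CellTiter-Glo, added after the bla read and incubated 30 min at room temperature, gives viability of HEK293H PPARd-bla cells exposed to compounds for 17 h at 37 C with 300 nM L165041.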

[4] = target: Peroxisome proliferator-activated receptor delta (Homo sapiens) (UniProt Q03181); experiment: qHTS assay to identify small molecule antagonists of the peroxisome proliferator-activated receptor delta (PPARd) signaling pathway (AID 743215; active = well fitted inhibition curve with a large enough effect in the signal ratio in the repeat runs, not every such curve was filed as active; the % refers to the signal ratio;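 also: cells stimulated with agonist L165041 at 300 nM final during compound exposure; series mostly up to about 62 µM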)
Summary of the method: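 PPARd-bla HEK293H cells (UAS-bla reporter) preincubated 5 h, then given compound plus 300 nM final L165041 agonist for 17 h at 37 C. Beta-lactamase activity read by LiveBLAzer B/G FRET substrate fluorescence after 2 h at room temperature.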

[5] = qHTS assay to identify small molecule agonists of the farnesoid-X-receptor (FXR) signaling pathway - cell viability counter screen (AID 743218); also: nearly all actives have a fitted effect of over 45% in size
Summary of the method: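 FXR-UAS-bla HEK 293T cells exposed to compounds for 16 h at 37C. Cytotoxicity read in the same wells by CellTiter-Glo luminescence after 30 min at room temperature, following the beta-lactamase FRET read.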

[6] = qHTS assay to identify small molecule antagonists of the farnesoid-X-receptor (FXR) signaling pathway - cell viability counter screen (AID 743221; active = well fitted cell-killing curve with a large enough effect in the repeat runs, not every such curve was filed as active; also: nearly all actives have a fitted effect of over 50% in size)
Summary of the method: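 FXR-UAS-bla HEK 293T cells were treated with test compounds plus chenodeoxycholic acid (50 uM final) for 16 h at 37 C. Cell viability in the same wells was then read as CellTiter-Glo luminescence after 30 min at room temperature.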

[7] = target: Vitamin D3 receptor (Homo sapiens) (UniProt P11473); experiment: qHTS assay to identify small molecule agonists of the vitamin D receptor (VDR) signaling pathway (AID 743222; calls by dose curve)
Summary of the method: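 VDR-bla cells plated 4 h at 37 C, then exposed to compounds for 16 h at 37 C. Beta-lactamase reporter activity measured by fluorescence after 2 h room-temperature loading with LiveBLAzer B/G FRET substrate.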

[8] = target: Vitamin D3 receptor (Homo sapiens) (UniProt P11473); experiment: qHTS assay to identify small molecule antagonists of the vitamin D receptor (VDR) signaling pathway (AID 743223; active = well fitted inhibition curve with a large enough effect in the signal ratio in the repeat runs, not every such curve was filed as active; the % refers to the signal ratio)
Summary of the method: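 VDR-bla cells were plated, incubated 4 h at 37C, then given compound and 1alpha,25-dihydroxyvitamin D3 (3 nM final). After 16 h at 37C, LiveBLAzer B/G FRET substrate was added for 2 h at room temperature and fluorescence read.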

[9] = qHTS assay to identify small molecule agonists of the vitamin D receptor (VDR) signaling pathway - cell viability counter screen (AID 743224); also: series mostly up to about 63 µM; nearly all actives have a fitted effect of over 50% in size
Summary of the method: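 VDR-bla cells, 4 h after plating, exposed to compounds for 16 h at 37C; viability then read in the same wells as CellTiter-Glo luminescence after 30 min at room temperature, following the bla FRET read.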

[10] = qHTS assay to identify small molecule agonists of the NFkB signaling pathway (AID 1159509; active = well fitted curve in the direction sought with a large enough effect in the signal ratio in the repeat runs, not every such curve was filed as active; the % refers to the signal ratio; also: series mostly up to about 61 µM)
Summary of the method: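 NFkB-bla ME-180 cells carry a beta-lactamase reporter under an NF-kB response element. They were plated overnight, then exposed to compounds for 5 h at 37 C. Read-out is LiveBLAzer FRET after 1.5 hr at room temperature (405 nm excitation; 460/530 nm emission).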

[11] = qHTS assay to identify small molecule agonists of the NFkB signaling pathway - cell viability counter screen (AID 1159515; calls by dose curve; also: series mostly up to about 61 µM; nearly all actives have a fitted effect of over 55% in size)
Summary of the method: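 NFkB-bla ME-180 cells, 2,000/well, plated overnight at 37 C; compound added for 5 hr at 37 C. Viability read in the same wells as the bla reporter, by CellTiter-Glo luminescence after 30 min at room temperature.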

[12] = qHTS assay to identify small molecule agonists of the endoplasmic reticulum stress response signaling pathway (AID 1159516; active = well fitted activation curve with a large enough effect in the signal ratio in the repeat runs, not every such curve was filed as active; the % refers to the signal ratio)
Summary of the method: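 CellSensor ESRE-bla HeLa cells, 1,500 per well, plated overnight, then exposed to compounds for 5 hr at 37 C. Beta-lactamase reporter read with LiveBLAzer B/G FRET substrate after 2 hr at room temperature, 405 nm excitation, 460 and 530 nm emission.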

[13] = qHTS assay to identify small molecule agonists of the endoplasmic reticulum stress response signaling pathway - cell viability counter screen (AID 1159517; calls by dose curve;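 also: HeLa cells carrying an ER stress response element beta-lactamase reporter; series mostly up to about 61 µM; nearly all actives have a fitted effect of over 50% in size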)
Summary of the method: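 HeLa cells carrying an ESRE-driven beta-lactamase reporter receive compound for 5 hr at 37 C. Cell viability is then gauged with CellTiter-Glo by luminescence, 30 min at room temperature.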

[14] = qHTS assay to identify small molecule antagonists of the retinoid-related orphan receptor gamma (ROR-gamma) signaling pathway - cell viability counter screen (AID 1159520); also: nearly all actives have a fitted effect of over 50% in size
Summary of the method: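 Cytotoxicity was read from cellular ATP (CellTiter-Glo luminescence) after 16 hr at 37 C with 1 uM doxycycline induction. The inducer was added 2 hr after compound transfer to Tet-on ROR gamma CHO cells.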

[15] = target: Nuclear receptor ROR-gamma (Homo sapiens) (UniProt P51449); experiment: qHTS assay to identify small molecule antagonists of the retinoid-related orphan receptor gamma (ROR-gamma) signaling pathway (AID 1159521)
Summary of the method: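 Tet-on RORγ CHO cells carrying a ROR response element–luciferase reporter were pretreated with compounds for 2 h, then induced with 1 uM (final) doxycycline hyclate for 16 h at 37 C. Antagonism was read as decreased ONE-Glo luminescence.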

[16] = qHTS assay to identify small molecule agonists of the AP-1 signaling pathway (AID 1159526; calls by dose curve)
[17] = target: Bile acid receptor (Homo sapiens) (UniProt Q96RI1); experiment: qHTS assay to identify small molecule agonists of the farnesoid-X-receptor (FXR) signaling pathway (AID 743220; active = well fitted activation curve with a large enough effect in the signal ratio in the repeat runs, not every such curve was filed as active; the % refers to the signal ratio)
Summary of the method: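 Beta-lactamase reporter under UAS control in GeneBLAzer FXR HEK 293T cells (5000/well) measured with LiveBLAzer FRET substrate after 2 h at room temperature. Compound exposure lasted 16 h at 37C.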

[18] = qHTS assay to identify small molecule antagonists of the vitamin D receptor (VDR) signaling pathway - cell viability counter screen (AID 743225); also: nearly all actives have a fitted effect of over 50% in size
Summary of the method: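 VDR-bla HEK 293T cells, 4 h pre-incubation at 37C, then compound plus 1-alpha,25-dihydroxyvitamin D3 (3 nM final) for 16 h. After the beta-lactamase FRET read, CellTiter-Glo was added to the same wells; luminescence after 30 min at room temperature.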

[19] = qHTS assay to identify small molecule agonists of the AP-1 signaling pathway - cell viability counter screen (AID 1159525; calls by dose curve; also: nearly all actives have a fitted effect of over 55% in size)
Summary of the method: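 Luminescent ATP readout (Cell Titer Glo, 30 min RT), normalised to DMSO and tetra n-octyl ammonium bromide controls. Cells were ME-180 AP-1-bla in 0.5% dialyzed FBS Opti-MEM, with a 5 h, 37 °C compound exposure.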

[20] = target: Bile acid receptor (Homo sapiens) (UniProt Q96RI1); experiment: qHTS assay to identify small molecule antagonists of the farnesoid-X-receptor (FXR) signaling pathway (AID 743217; active = well fitted inhibition curve with a large enough effect in the signal ratio in the repeat runs, not every such curve was filed as active; the % refers to the signal ratio)
Summary of the method: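 FXR-UAS-bla HEK 293T cells (beta-lactamase reporter) given compound plus chenodeoxycholic acid (50 uM final), 16 h at 37C. LiveBLAzer B/G FRET substrate added for 2 h at room temperature; fluorescence read.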

Measured: Potency

Bile acid receptor (Homo sapiens), sequence (Q96RI1 whole entry, looked up): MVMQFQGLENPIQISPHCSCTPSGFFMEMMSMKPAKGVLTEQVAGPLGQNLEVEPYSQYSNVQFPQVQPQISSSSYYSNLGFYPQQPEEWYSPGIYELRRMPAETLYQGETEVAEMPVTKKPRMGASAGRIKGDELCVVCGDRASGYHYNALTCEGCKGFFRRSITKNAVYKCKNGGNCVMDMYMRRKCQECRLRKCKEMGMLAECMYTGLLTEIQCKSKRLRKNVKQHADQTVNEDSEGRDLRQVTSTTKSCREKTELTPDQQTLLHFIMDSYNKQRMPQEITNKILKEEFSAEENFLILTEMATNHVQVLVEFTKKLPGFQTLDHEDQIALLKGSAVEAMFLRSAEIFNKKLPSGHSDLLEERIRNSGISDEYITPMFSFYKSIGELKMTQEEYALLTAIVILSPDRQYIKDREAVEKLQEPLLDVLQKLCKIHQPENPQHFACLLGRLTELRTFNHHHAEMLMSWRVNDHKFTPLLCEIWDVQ
Vitamin D3 receptor (Homo sapiens), sequence (P11473 whole entry, looked up): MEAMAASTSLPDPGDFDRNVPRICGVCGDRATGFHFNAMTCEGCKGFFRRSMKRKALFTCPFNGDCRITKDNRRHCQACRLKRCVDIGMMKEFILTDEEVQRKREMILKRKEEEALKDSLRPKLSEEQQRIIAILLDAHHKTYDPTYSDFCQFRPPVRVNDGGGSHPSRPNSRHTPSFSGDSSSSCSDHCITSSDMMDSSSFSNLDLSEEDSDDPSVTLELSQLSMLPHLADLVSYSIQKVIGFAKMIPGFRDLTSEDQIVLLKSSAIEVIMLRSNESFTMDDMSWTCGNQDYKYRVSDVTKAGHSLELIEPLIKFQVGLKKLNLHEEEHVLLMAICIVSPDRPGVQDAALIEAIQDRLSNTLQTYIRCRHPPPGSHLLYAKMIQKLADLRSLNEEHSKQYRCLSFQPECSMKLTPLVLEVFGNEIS
Peroxisome proliferator-activated receptor delta (Homo sapiens), sequence (Q03181 whole entry, looked up): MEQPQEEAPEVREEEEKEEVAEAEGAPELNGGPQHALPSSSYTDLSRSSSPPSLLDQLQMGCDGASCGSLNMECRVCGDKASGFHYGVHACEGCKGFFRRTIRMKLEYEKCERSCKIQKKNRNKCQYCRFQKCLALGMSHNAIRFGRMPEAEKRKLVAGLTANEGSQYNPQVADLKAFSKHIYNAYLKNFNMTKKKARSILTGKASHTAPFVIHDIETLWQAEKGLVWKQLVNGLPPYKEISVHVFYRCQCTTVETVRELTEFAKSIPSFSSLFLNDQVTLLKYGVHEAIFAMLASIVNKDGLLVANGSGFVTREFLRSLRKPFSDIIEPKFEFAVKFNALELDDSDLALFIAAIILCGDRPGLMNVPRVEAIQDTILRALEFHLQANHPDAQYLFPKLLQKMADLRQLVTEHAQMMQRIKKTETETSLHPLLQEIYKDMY

CCCC1CCC(=O)O1 (configuration not stated)
not listed: [17] | [18] | [19] | [20]
inactive: all other assays above

C=CCc1cc(OC)c(O)c(C(=O)NCCO)c1
not listed: [2] | [3] | [4] | [19] | [20]
inactive: all other assays above

CCOC(=O)CS
not listed: [1] | [16] | [18] | [20]
inactive: all other assays above

CC(=O)OC1C2(C)CCC(C2)C1(C)C (configuration not stated)
not listed: [5] | [6] | [7] | [8] | [15]
inactive: all other assays above

CCCCCCCCCC/C=C/C#N
not listed: [15] | [20]
inactive: all other assays above

N#CSCC(=O)O
not listed: [7] | [8] | [15]
inactive: all other assays above

OCCN1CCN(CCO)CC1
not listed: [15] | [17] | [20]
inactive: all other assays above

NCCCN1CCN(CCCN)CC1
not listed: [15] | [17] | [20]
inactive: all other assays above

CCN(CC)C(=O)N(CC)CC
not listed: [5] | [15]
inactive: all other assays above

CC/C=C\CCOC(=O)CCCCC
not listed: [8] | [15] | [17] | [18] | [20]
inactive: all other assays above

CCC1(C)NC(=O)NC1=O (configuration not stated)
not listed: [15] | [18]
inactive: all other assays above
